Our source for the Potency and activity change, negative = cytotoxicity values is PubChem BioAssay (NCATS).

Assay in all cases: Primary qHTS to identify gynecologic anti-cancer compounds using libraries of approved drugs and bioactive compounds (AID 1345084); also: nearly all actives have a fitted effect of over 55% in size
Holding throughout (details): Gynecologic cancer cell panel viability, ATPlite luminescence, 48 h; series mostly up to 57.5 µM

In assay [1] the test system is SKOV3. The gist of the method: (§1)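 Luminescence from the ATPlite ATP-monitoring reagent indicates viable cell number; lower signal means cytotoxicity. Cells received compound 16 h after seeding and were exposed for 48 h across five concentrations.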
Assay [2] relates to Tov-21-G. The method in brief:
as §1

Assay [3] has as its system Tov112D. The method in brief:
as §1

Inconclusive results are not listed. Values without a mark were called inactive. The source made the active and inactive calls. Calls follow the shape of the dose curve; as a rule, active = well fitted cell-killing curve with a large enough effect; inconclusive = small, poorly fitted or top-dose-only effect, or effect the other way; inactive = flat fitted curve, though single readings scatter.
% is scaled to controls: 0 for no effect and ±100 for the full control effect; potency is read from the fitted curve at half-maximal effect.

Regarding `CC1=C(C(=O)OC2CCCCC2)C(c2ccc([N+](=O)[O-])cc2)C2=C(CC(C)(C)CC2=O)N1` (stereo unspecified), the Potency entry in assay [1], in assay [2] and in assay [3] was “inactive” in each case.
For the molecule `Cc1cc2c(N3CCCC3)nc(N3CCCC3)nc2n1C`, the Potency result in assay [1], in assay [2] and in assay [3] was “inactive” each time.
As to `CN1CCc2cc3c(cc2C(=O)Cc2cc4c(cc2C1)OCO4)OCO3`, the Potency entry in assay [1], in assay [2] and in assay [3] was “inactive” each time.
Take `Cc1ccnc(NC(=O)C(C)c2cccc(C(=O)c3ccccc3)c2)c1` (stereo unspecified): the Potency entry in assay [1], in assay [2] and in assay [3] was “inactive” throughout.
As to `CC(C)=CCc1cc2c(cc1O)OC[C@H]1c3ccc(O)cc3O[C@@H]21`, the Potency result in assay [1], in assay [2] and in assay [3] was “inactive” in each case.
For `C=C1C(=O)O[C@@H]2[C@H]1CCC(C)=C(CCC(=O)O)[C@@]2(C)O`, the Potency result in assay [1], in assay [2] and in assay [3] was “inactive” throughout.
In the case of `COc1ccc(CN2CCN(CCCSc3cc(C(C)(C)C)c(O)c(C(C)(C)C)c3)CC2)c(OC)c1OC`, the activity change, negative = cytotoxicity is 17.3% [at 11.6 µM] in assay [1], 7.27% [at 11.6 µM] in assay [2] and 2.48% [at 11.6 µM] in assay [3].
For `CC1(C)Oc2ncnc(N)c2N=C1c1ccc(C23CCC(CC(=O)O)(CC2)CC3)cc1`, the Potency entry in assay [1], in assay [2] and in assay [3] was “inactive” throughout.
For `CC(C)=C1C[C@@]2(C)C(=CC1=O)CC[C@@H](OC(=O)/C(C)=C/CO)[C@@H]2C`, in assay [1], the Potency was 11.2 µM (active). Also, the Potency entry in assay [2] and in assay [3] was “inactive” each time.
In the case of `COc1ccc(NC(=O)c2ccc(-c3ccc(-c4nnc(C)o4)cc3C)cc2)cc1N1CCN(C)CC1`, the Potency result in assay [1], in assay [2] and in assay [3] was “inactive” in each case.
Take `CC(C)(CNC(=O)c1cccc(-c2noc(C(F)(F)F)n2)c1)c1coc(-c2ccccc2)n1`: the Potency entry in assay [1], in assay [2] and in assay [3] was “inactive” each time.
For the molecule `O=S(=O)(Nc1cc(Cl)c(Oc2cnc3ccccc3c2)c(Cl)c1)c1ccc(Cl)cc1Cl`, the Potency result in assay [1], in assay [2] and in assay [3] was “inactive” throughout.
With `O=C(NCCN1CCC(n2c(=O)[nH]c3ccccc32)CC1)c1ccc2ccccc2c1`, the Potency entry in assay [1], in assay [2] and in assay [3] was “inactive” in each case.
In the case of `CC(C)(O)C1CC(=O)C2(C)C(CCC3(C)C(c4ccoc4)OC(=O)C4OC432)C12CCC(=O)OC2` (stereo unspecified), the Potency result in assay [1], in assay [2] and in assay [3] was “inactive” throughout.
For the molecule `CCOC(=O)c1cnn(-c2ccccc2)c1NC(=O)c1cc2nc(-c3ccco3)cc(C(F)(F)Cl)n2n1`, the Potency result in assay [1], in assay [2] and in assay [3] was “inactive” each time.
For the molecule `COc1ccccc1N1CCN(CC(C(=O)NC(C)(C)C)c2ccccc2)CC1` (stereo unspecified), the Potency entry in assay [1], in assay [2] and in assay [3] was “inactive” each time.
In the case of `Cc1cc(F)ccc1-c1nc(NCCN=C(N)NC#N)nc2c1ccc(=O)n2-c1c(F)cccc1F`, the Potency result in assay [1], in assay [2] and in assay [3] was “inactive” each time.
For `CC(C)(C)NC(=O)[C@H]1CC[C@H]2[C@@H]3CC[C@H]4NC(=O)CC[C@]4(C)[C@H]3CC[C@]12C`, the Potency entry in assay [1], in assay [2] and in assay [3] was “inactive” throughout.
On to `O=C(NCCCCN1CCN(c2cccc(Cl)c2Cl)CC1)c1cc2ccccc2s1`, for which the Potency entry in assay [1], in assay [2] and in assay [3] was “inactive” in each case.
For `COc1ccccc1OCCN1CC(COc2cccc3[nH]c4ccccc4c23)OCC1=O` (stereo unspecified), the Potency entry in assay [1], in assay [2] and in assay [3] was “inactive” in each case.
As to `O=C(C(Cc1cccc(C(F)(F)F)c1)NS(=O)(=O)c1cc(F)c2c(c1)CCNC2)N1CCCC1` (stereo unspecified), the Potency entry in assay [1], in assay [2] and in assay [3] was “inactive” each time.
In the case of `CC/C(C)=C/C(=O)OC1C(OC2(C)CCC3C(C4C(C)CCC42)C3(C)C)OC(C)C(O)C1O` (stereo unspecified), the Potency entry in assay [1], in assay [2] and in assay [3] was “inactive” each time.
On to `CCCSc1nc(N[C@@H]2C[C@H]2c2ccc(F)c(F)c2)c2nnn([C@@H]3C[C@H](OCCO)[C@@H](O)[C@H]3O)c2n1`, for which the Potency result in assay [1], in assay [2] and in assay [3] was “inactive” throughout.
Regarding `CC1=C(C(=O)Nc2cc(Cl)ccc2Cl)C(c2ccco2)C2=C(CCCC2=O)N1` (stereo unspecified), the Potency result in assay [1], in assay [2] and in assay [3] was “inactive” each time.
For `CC(=O)O[C@@H]1C2=C(O)C(=O)[C@](C)(OC(C)=O)C(=O)C2=CO[C@@]12O[C@@H](C)CC[C@H]2OC(C)=O`, the Potency entry in assay [1], in assay [2] and in assay [3] was “inactive” each time.
Take `O=C(c1cc(Cc2n[nH]c(=O)c3ccccc23)ccc1F)N1CCCNCC1`: the Potency entry in assay [1], in assay [2] and in assay [3] was “inactive” in each case.
With `C=C(C)C1CCC2(C(=O)O)CCC3(C)C(CCC4C5(C)C(C=O)C(O)C(C)(C)C5CCC43C)C12` (stereo unspecified), the Potency entry in assay [1], in assay [2] and in assay [3] was “inactive” in each case.
In the case of `COc1ccccc1OCCNCC(O)CCOc1cccc2[nH]c3ccccc3c12` (stereo unspecified), the Potency entry in assay [1], in assay [2] and in assay [3] was “inactive” throughout.
As to `O=C(NCCCN1CCOCC1)c1cnn2c(-c3ccccc3)cc(-c3ccccc3)nc12`, the Potency result in assay [1], in assay [2] and in assay [3] was “inactive” in each case.
As for `C=CCC1=C[C@]2(OC)[C@H](C)[C@@H](c3ccc4c(c3)OCO4)O[C@]2(OC)CC1=O`, the Potency entry in assay [1], in assay [2] and in assay [3] was “inactive” each time.
With `CC[C@@H]1C[C@]1(NC(=O)[C@@H]1C[C@@H]2CN1C(=O)[C@H](C(C)(C)C)NC(=O)OCC(C)(C)CCCCc1cccc3c1CN(C3)C(=O)O2)C(=O)NS(=O)(=O)C1CC1`, the Potency result in assay [1], in assay [2] and in assay [3] was “inactive” each time.
Consider `O=C(OC1CN2CCC1CC2)N1CCc2ccccc2C1c1ccccc1` (stereo unspecified), for which the Potency entry in assay [1], in assay [2] and in assay [3] was “inactive” in each case.
